Values joined by “and” are separate entries in the source; they are usually repeats but may differ in a detail not shown here. Identical values can stand only once. Results filed as inconclusive are left out. A number with no mark means an inactive call. Active and inactive are the calls of the source. Calls follow the shape of the dose curve; as a rule, active = well fitted inhibition curve with a large enough effect in the repeat runs; inconclusive = weak or mixed curves; inactive = no such curve, though single readings can be large or run the other way.
Target: Cytochrome P450 3A4 (Homo sapiens) (UniProt P08684)
Assay: Cytochrome P450 Family 3 Subfamily A Member 4 (CYP3A4) small molecule antagonists: luciferase reporter qHTS assay (AID 1671201); also: nearly all actives have a fitted effect of over 50% in size
Settings: P450-Glo CYP3A4 enzyme, luciferin luminescence, 1 h; series mostly up to 115 µM; activity change, negative = inhibition: at the top concentration
Excerpt: National Center for Advancing Translational Sciences [NCATS]
U.S. Environmental Protection Agency [EPA]
National Institutes of Environmental Health Sciences [NIEHS]
National Toxicology Program [NTP]
U.S. Food and Drug Administration [FDA]
Cytochrome P450 (CYP) enzymes are membrane-bound hemeproteins that play a key role in metabolism of drugs and xenobiotics. Evaluation of the effect of chemicals on CYP isozymes is useful to minimize the adverse drug reactions and toxicities in drug development process. Tox21 chemicals were tested for their effect on CYP enzyme activities by using P450-Glo (TM) screening systems (Promega Corporation, Madison, WI). These systems provide a luminescent method containing proluciferin substrates and are converted to luciferin products by CYP isozymes. The luciferin products formed are detected with a luciferin detection reagent, and the amount of light produced is proportional to CYP activity. P450-Glo (TM) CYP3A4 screening system (Catalog. No. V9910) was used to detect the compounds that interfere in CYP3A4 activity. The positive control compound used for CYP3A4 assay is ketoconazole (Sigma-Aldrich, St. Louis, MO).
Tox21 Assay Protocol Summary:
Two ul of enzyme-substrate mix was dispensed into medium binding white/solid 1536-well plates (Greiner Bio-One North America Inc., Monroe, NC) using a BioRaptr Flying Reagent Dispenser (FRD, Beckman Coulter, Brea, CA). Compounds dissolved in DMSO and positive control (ketoconazole) were transferred to the assay plates at 23 nl using a Pintool station (Wako, San Diego, CA). The assay plates were incubated at room temperature for 10 min. Then 2 ul of NADPH regeneration solution was added to each well of the assay plates using an FRD and incubated at room temperature for 1 h. The reaction was stopped by adding 4 ul of detection reagent using an FRD and after 20 min incubation at room temperature the luminescence signal was measured using a ViewLux plate reader (Perkin Elmer, Shelton, CT). Data were expressed as relative luminescence units.
% is scaled to controls: 0 for no effect and ±100 for the full control effect; potency is read from the fitted curve at half-maximal effect.

Sequence of Cytochrome P450 3A4 (Homo sapiens) (P08684 whole entry, looked up): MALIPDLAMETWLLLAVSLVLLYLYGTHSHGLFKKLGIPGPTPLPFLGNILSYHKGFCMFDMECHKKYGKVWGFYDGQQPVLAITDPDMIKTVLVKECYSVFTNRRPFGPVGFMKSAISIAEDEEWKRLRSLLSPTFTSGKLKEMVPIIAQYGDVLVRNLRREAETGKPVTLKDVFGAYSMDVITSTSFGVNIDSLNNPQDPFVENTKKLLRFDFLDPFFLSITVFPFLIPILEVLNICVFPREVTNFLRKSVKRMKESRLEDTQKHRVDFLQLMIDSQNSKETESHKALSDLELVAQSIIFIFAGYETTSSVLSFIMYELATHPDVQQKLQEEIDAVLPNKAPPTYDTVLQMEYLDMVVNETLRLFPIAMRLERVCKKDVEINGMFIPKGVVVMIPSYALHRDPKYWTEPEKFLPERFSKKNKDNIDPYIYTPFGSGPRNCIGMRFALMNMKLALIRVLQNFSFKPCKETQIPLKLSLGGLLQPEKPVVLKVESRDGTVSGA

Question: How did the “activity change, negative = inhibition” value turn out when `CCOC(=O)COc1ccc(C)cc1` was run?
Answer: 1.03%

Question: How did the “activity change, negative = inhibition” value turn out when `N#CSCSc1nc2ccccc2s1` was run?
Answer: -13.2%

Question: For `C=CC(=O)OCCOCC(CC)(COCCOC(=O)C=C)COCCOC(=O)C=C`, which Potency is on record?
Answer: 0.932 µM (active)

Question: With `O=C(Nc1ccc(Cl)cc1)Nc1ccc(Cl)c(C(F)(F)F)c1` as the compound, how does the “activity change, negative = inhibition” value read?
Answer: -18.1% [at 52.9 µM]

Question: With `O=c1cccc[nH]1` as the compound, how does the “activity change, negative = inhibition” value read?
Answer: -0.276%

Question: For `Nc1ccc2cc3ccc(N)cc3nc2c1`, which Potency is on record?
Answer: 3.99 µM (active)

Question: For `Cc1cc2c(C(C)C)c(O)c(O)c(C=O)c2c(O)c1-c1c(C)cc2c(C(C)C)c(O)c(O)c(C=O)c2c1O`, which “activity change, negative = inhibition” value is on record?
Answer: -17.9% [at 52.9 µM]

Question: With `CCCCCCCCCCc1ccccc1` as the compound, how does the “activity change, negative = inhibition” value read?
Answer: 6.71%

Question: How did the “activity change, negative = inhibition” value turn out when `CCc1c(C(=O)O)c(=O)cnn1-c1ccc(Cl)cc1` was run?
Answer: 14.9%

Question: With `O=C[C@H](O)[C@H](O)[C@H](O)CO` as the compound, how does the “activity change, negative = inhibition” value read?
Answer: 6.47%

Question: Which “activity change, negative = inhibition” value does the source give for `NC(=O)C(=O)N/N=C/c1ccc([N+](=O)[O-])o1` here?
Answer: -3.37% [at 52.9 µM]

Question: Which Potency does the source give for `C=C[C@](C)(O)CC[C@@H]1[C@@]2(C)CCCC(C)(C)[C@@H]2CC[C@@]1(C)O` here?
Answer: 5.03 µM (active)

Question: For `CN1CN(C)CN(C)C1`, which “activity change, negative = inhibition” value is on record?
Answer: 6.4%

Question: `CCc1ccc(C)nc1` was tested. Which “activity change, negative = inhibition” value did it give?
Answer: 11%

Question: With `O=C(c1ccccc1)c1cc(Cl)ccc1O` as the compound, how does the “activity change, negative = inhibition” value read?
Answer: -19.9%

Question: For `O=C1NC2CCCCN2C12CCN(CCCN1c3ccccc3CCc3ccc(Cl)cc31)CC2` (stereo not given), which “activity change, negative = inhibition” value is on record?
Answer: 70.5% [at 52.9 µM]

Question: How did the “activity change, negative = inhibition” value turn out when `CCCCCCCCCCOCC(O)CN` (stereo not given) was run?
Answer: -18% [at 52.9 µM]

Question: `COC(=O)[C@]1(C)CCC[C@@]2(C)[C@H]1CC=C1C=C(C(C)C)CC[C@@H]12` was tested. Which Potency did it give?
Answer: 35.6 µM (active)

Question: How did the Potency turn out when `CCCCCCCCCCCCOC(=O)c1cc(O)c(O)c(O)c1` was run?
Answer: 17.8 µM (active) and 20 µM (active)

Question: For `CC(C)(C)c1cc(/C=C2\SC(=N)NC2=O)cc(C(C)(C)C)c1O`, which Potency is on record?
Answer: 11.2 µM (active)

Question: With `O=CC1CC1` as the compound, how does the “activity change, negative = inhibition” value read?
Answer: -11.5%

Question: `CC(C)(C)c1n[nH]c(=O)n(N)c1=O` was tested. Which “activity change, negative = inhibition” value did it give?
Answer: -10.1%

Question: How did the “activity change, negative = inhibition” value turn out when `CC=O` was run?
Answer: -7.15%

Question: Which Potency does the source give for `CCN=C1C=CC(=C(c2ccc(N(CC)CC)cc2)c2ccc(N(CC)CC)cc2)c2ccccc21` here?
Answer: 8.88 µM (active)

Question: For `CCOB(OCC)OCC`, which “activity change, negative = inhibition” value is on record?
Answer: 1.62%

Question: Which “activity change, negative = inhibition” value does the source give for `CC1CCCCN1CCCOC(=O)c1ccc(OC2CCCCC2)cc1` (stereo not given) here?
Answer: 20.2% [at 52.9 µM]

Question: For `CSc1c(Cl)c(Cl)c(Cl)c(Cl)c1Cl`, which “activity change, negative = inhibition” value is on record?
Answer: 3.09%

Question: With `CCCN(CCc1cccs1)[C@H]1CCc2c(O)cccc2C1` as the compound, how does the “activity change, negative = inhibition” value read?
Answer: 122% [at 52.9 µM]

Question: Which Potency does the source give for `COC(=O)NCCC[Si](OC)(OC)OC` here?
Answer: 28.3 µM (active)

Question: How did the “activity change, negative = inhibition” value turn out when `Cc1cnccn1` was run?
Answer: 4.91%

Question: How did the “activity change, negative = inhibition” value turn out when `Brc1ccccc1-c1ccccc1` was run?
Answer: 34%

Question: `O=C1Nc2ccc(Cl)cc2[C@@](C#CC2CC2)(C(F)(F)F)O1` was tested. Which “activity change, negative = inhibition” value did it give?
Answer: -10% [at 52.9 µM]

Question: How did the “activity change, negative = inhibition” value turn out when `CCNc1nc(NC(C)CC)nc(OC)n1` (stereo not given) was run?
Answer: 9.58%

Question: How did the Potency turn out when `Clc1ccc(C(c2ccccc2Cl)C(Cl)Cl)cc1` (stereo not given) was run?
Answer: inactive

Question: How did the “activity change, negative = inhibition” value turn out when `Oc1ccc(-c2ccccc2)c(Cl)c1` was run?
Answer: 0.276%

Question: Which “activity change, negative = inhibition” value does the source give for `CCc1c(Br)c(Br)c(Br)c(Br)c1Br` here?
Answer: 15.7%

Question: How did the “activity change, negative = inhibition” value turn out when `CO[Si](CCC1CCC2OC2C1)(OC)OC` (stereo not given) was run?
Answer: 3.26%

Question: With `C/C=C/c1ccc(OC)c(OC)c1` as the compound, how does the Potency read?
Answer: 20 µM (active)

Question: Which Potency does the source give for `CCN=c1cc2oc3cc(NCC)c(C)cc3c(-c3ccccc3C(=O)OCC)c-2cc1C` here?
Answer: 999 nM (active) and 2 µM (active)

Question: For `COc1cc(C(C)C)c2c(c1)S(=O)(=O)N(COc1cc(=O)n3cccc(OCCN4CCCCC4)c3n1)C2=O`, which Potency is on record?
Answer: 0.301 µM (active)

Reference: PubChem BioAssay (Tox21)
